Measured values published in PubChem BioAssay.
The source made the active and inactive calls.

Columns and labels:
[1] = system: PRMT1 (protein arginine N-methyltransferase 1); experiment: small molecules binding arginine methyltransferase PRMT1 – biochemical, small-molecule microarray, 635 nm fluorescence, primary screen (AID 1088); settings: higher = more signal;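 also: binding of Prmt1 protein to compounds spotted on small-molecule microarray slides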
[2] = growth effects on S. cerevisiae YJM789 – YJM789 clinical isolate, OD600, 24 h, basal, primary screen (AID 1089); settings: higher = more signal, called active from +8 up or from −8 down;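 also: growth of clinical yeast isolate S. cerevisiae YJM 789 seeded 1000 cells per well; test concentration not given here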
[3] = S. pombe growth modifiers, basal conditions – strain 972, OD600, 24 h, no modulator, primary screen (AID 1090);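 also: basal condition with compound alone and no growth modifier present; test concentration not given here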; settings: S. pombe 972 growth, higher = more signal, called active from +8 up or from −8 down
[4] = budding yeast growth modifiers under rapamycin – strain BY4716, OD600, 96 h, primary screen (AID 1091); also: test concentration not given here; settings: S. cerevisiae BY4716 + rapamycin, higher = more signal, called active from +8 up or from −8 down
[5] = target: Torsin-1A-interacting protein 2 (Homo sapiens) (UniProt Q8NFQ8); experiment: small molecules binding lysate-expressed LULL1 – cell lysate, human LULL1 lysate, 635/667 nm fluorescence, primary screen (AID 1092); settings: small-molecule microarray, hLULL1 lysate binding, 635 nm fluorescence; higher = more signal;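 also: probe is lysate of COS7 cells overexpressing human LULL1; score merges per-feature 667 nm fluorescence with signal-to-noise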
[6] = optical density change of DRC41 E. coli – strain DRC41, OD650, 24 h, E. coli filamentation project, primary screen (AID 1093);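 also: MC1000 strain lacking acrAB efflux and sulA so SOS filamentation is blocked; test concentration not given here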; settings: E. coli DRC41 growth, higher = more signal, called active from +8 up or from −8 down
[7] = probe aLefty2 binding to arrayed compounds – biochemical, biotinylated probe, 635/667 nm fluorescence, primary screen (AID 1094); settings: small-molecule microarray, higher = more signal;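 also: score merges spot fluorescence near 667 nm with spot signal-to-noise ratio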
[8] = system: Noggin (protein binding on small-molecule microarray); experiment: small molecules binding Noggin protein – biochemical, 635/667 nm fluorescence, primary screen (AID 1095); settings: 635 nm fluorescence, higher = more signal;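 also: score merges 667 nm feature fluorescence with signal to noise over triplicate slides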
[9] = target: Neurogenic locus notch homolog protein 3 (Homo sapiens) (UniProt Q9UM47); experiment: small molecules binding NOTCH3 protein – biochemical, 635/667 nm fluorescence, primary screen (AID 1096); settings: small-molecule microarray, 635 nm fluorescence, higher = more signal
[10] = probe aEGFR binding to arrayed compounds – biochemical, biotinylated probe, 635/667 nm fluorescence, primary screen (AID 1097); settings: small-molecule microarray, higher = more signal;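 also: probe is a biotinylated anti-EGFR antibody binding compounds printed on slides; score combines fluorescence near 667 nm and signal to noise of each spot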
[11] = system: Plasmodium falciparum Sir2 (PF13_0152, Sir2A); experiment: Plasmodium falciparum Sir2A binding compounds – biochemical, small-molecule microarray, 635 nm fluorescence, primary screen (AID 1098); settings: fluorescence 635 nm, higher = more signal;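 also: score merges spot fluorescence intensity with its signal-to-noise ratio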
[12] = probe aDKK1 binding to arrayed compounds – biochemical, biotinylated probe, 635/667 nm fluorescence, primary screen (AID 1099); settings: small-molecule microarray, higher = more signal;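 also: score merges 667nm spot fluorescence with signal to noise across triplicate slides; reference of the scale not given here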
[13] = probe aCHRDL2 binding to arrayed compounds – biochemical, biotinylated probe, 635/667 nm fluorescence, primary screen (AID 1100); settings: small-molecule microarray, higher = more signal
[14] = change in splice reporter luminescence, either direction, cell-based, HEK293, spliceosome inhibition project, primary screen (AID 1101); settings: HEK293 splicing luciferase reporter, 24 h, higher = more signal, called active from +8 up or from −8 down;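 also: HEK293 cells carrying a splicing-competent luciferase reporter gene; test concentration not given here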
[15] = target: Fibroblast growth factor 10 (Homo sapiens) (UniProt O15520); experiment: compounds binding fibroblast growth factor 10 – biochemical, small-molecule microarray, 635 nm fluorescence, primary screen (AID 1102); settings: FGF10 binding, fluorescence 635 nm, higher = more signal
[16] = system: glycogen synthase kinase-3 (GSK3A per assay name; protocol says GSK3B); experiment: compounds binding glycogen synthase kinase-3 – biochemical, small-molecule microarray, 635 nm fluorescence, GSK3A, primary screen (AID 1103); settings: fluorescence 635 nm, higher = more signal; also: the record names both GSK3A and GSK3B
[17] = target: Epidermal growth factor receptor (Homo sapiens) (UniProt P00533); experiment: compounds binding epidermal growth factor receptor – biochemical, small-molecule microarray, 635 nm fluorescence, primary screen (AID 1104); settings: EGFR binding, higher = more signal;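 also: score merges 667 nm emission intensity with spot signal to noise over triplicate slides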
[18] = target: Follistatin-related protein 3 (Homo sapiens) (UniProt O95633); experiment: compounds binding follistatin-related protein 3 – biochemical, small-molecule microarray, 635 nm fluorescence, primary screen (AID 1105); settings: FSTL3 binding, higher = more signal;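 also: score merges emission near 667 nm and signal to noise per printed spot across three slides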
[19] = target: Dickkopf-related protein 1 (Homo sapiens) (UniProt O94907); experiment: small molecules binding DKK1 protein – biochemical, small-molecule microarray, 635 nm fluorescence scan, primary screen (AID 1106); settings: higher = more signal;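 also: score merges emission near 667 nm with signal to noise over three replicate slides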
[20] = system: Inhibin beta A chain (activin A); experiment: small molecules binding activin A – biochemical, small-molecule microarray, 635 nm fluorescence scan, primary screen (AID 1107); settings: INHBA, higher = more signal;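 also: mouse activin A protein probed at 4.33 µg/mL on printed slides; score merges bound-protein fluorescence near 667 nm with spot signal-to-noise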

Fibroblast growth factor 10 (Homo sapiens), sequence (O15520 whole entry, looked up): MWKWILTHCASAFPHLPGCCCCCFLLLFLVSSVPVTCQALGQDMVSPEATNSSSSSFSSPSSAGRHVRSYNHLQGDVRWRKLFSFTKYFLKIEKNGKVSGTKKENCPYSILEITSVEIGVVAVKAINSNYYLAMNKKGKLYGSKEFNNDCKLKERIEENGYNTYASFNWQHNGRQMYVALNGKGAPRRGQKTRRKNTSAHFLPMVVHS
Torsin-1A-interacting protein 2 (Homo sapiens), sequence (Q8NFQ8 whole entry, looked up): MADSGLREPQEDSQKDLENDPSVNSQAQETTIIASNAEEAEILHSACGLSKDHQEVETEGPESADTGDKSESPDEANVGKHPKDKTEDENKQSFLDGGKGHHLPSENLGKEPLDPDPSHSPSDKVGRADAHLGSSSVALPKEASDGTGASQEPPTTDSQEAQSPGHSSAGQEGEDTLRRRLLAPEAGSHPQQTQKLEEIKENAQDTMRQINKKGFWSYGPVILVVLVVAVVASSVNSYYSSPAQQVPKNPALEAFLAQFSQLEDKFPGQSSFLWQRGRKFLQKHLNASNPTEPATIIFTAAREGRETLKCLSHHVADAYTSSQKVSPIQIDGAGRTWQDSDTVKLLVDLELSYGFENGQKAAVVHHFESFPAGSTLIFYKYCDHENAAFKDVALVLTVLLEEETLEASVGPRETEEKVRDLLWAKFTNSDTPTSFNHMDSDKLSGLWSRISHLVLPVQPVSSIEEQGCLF
Neurogenic locus notch homolog protein 3 (Homo sapiens), sequence (Q9UM47 whole entry, looked up): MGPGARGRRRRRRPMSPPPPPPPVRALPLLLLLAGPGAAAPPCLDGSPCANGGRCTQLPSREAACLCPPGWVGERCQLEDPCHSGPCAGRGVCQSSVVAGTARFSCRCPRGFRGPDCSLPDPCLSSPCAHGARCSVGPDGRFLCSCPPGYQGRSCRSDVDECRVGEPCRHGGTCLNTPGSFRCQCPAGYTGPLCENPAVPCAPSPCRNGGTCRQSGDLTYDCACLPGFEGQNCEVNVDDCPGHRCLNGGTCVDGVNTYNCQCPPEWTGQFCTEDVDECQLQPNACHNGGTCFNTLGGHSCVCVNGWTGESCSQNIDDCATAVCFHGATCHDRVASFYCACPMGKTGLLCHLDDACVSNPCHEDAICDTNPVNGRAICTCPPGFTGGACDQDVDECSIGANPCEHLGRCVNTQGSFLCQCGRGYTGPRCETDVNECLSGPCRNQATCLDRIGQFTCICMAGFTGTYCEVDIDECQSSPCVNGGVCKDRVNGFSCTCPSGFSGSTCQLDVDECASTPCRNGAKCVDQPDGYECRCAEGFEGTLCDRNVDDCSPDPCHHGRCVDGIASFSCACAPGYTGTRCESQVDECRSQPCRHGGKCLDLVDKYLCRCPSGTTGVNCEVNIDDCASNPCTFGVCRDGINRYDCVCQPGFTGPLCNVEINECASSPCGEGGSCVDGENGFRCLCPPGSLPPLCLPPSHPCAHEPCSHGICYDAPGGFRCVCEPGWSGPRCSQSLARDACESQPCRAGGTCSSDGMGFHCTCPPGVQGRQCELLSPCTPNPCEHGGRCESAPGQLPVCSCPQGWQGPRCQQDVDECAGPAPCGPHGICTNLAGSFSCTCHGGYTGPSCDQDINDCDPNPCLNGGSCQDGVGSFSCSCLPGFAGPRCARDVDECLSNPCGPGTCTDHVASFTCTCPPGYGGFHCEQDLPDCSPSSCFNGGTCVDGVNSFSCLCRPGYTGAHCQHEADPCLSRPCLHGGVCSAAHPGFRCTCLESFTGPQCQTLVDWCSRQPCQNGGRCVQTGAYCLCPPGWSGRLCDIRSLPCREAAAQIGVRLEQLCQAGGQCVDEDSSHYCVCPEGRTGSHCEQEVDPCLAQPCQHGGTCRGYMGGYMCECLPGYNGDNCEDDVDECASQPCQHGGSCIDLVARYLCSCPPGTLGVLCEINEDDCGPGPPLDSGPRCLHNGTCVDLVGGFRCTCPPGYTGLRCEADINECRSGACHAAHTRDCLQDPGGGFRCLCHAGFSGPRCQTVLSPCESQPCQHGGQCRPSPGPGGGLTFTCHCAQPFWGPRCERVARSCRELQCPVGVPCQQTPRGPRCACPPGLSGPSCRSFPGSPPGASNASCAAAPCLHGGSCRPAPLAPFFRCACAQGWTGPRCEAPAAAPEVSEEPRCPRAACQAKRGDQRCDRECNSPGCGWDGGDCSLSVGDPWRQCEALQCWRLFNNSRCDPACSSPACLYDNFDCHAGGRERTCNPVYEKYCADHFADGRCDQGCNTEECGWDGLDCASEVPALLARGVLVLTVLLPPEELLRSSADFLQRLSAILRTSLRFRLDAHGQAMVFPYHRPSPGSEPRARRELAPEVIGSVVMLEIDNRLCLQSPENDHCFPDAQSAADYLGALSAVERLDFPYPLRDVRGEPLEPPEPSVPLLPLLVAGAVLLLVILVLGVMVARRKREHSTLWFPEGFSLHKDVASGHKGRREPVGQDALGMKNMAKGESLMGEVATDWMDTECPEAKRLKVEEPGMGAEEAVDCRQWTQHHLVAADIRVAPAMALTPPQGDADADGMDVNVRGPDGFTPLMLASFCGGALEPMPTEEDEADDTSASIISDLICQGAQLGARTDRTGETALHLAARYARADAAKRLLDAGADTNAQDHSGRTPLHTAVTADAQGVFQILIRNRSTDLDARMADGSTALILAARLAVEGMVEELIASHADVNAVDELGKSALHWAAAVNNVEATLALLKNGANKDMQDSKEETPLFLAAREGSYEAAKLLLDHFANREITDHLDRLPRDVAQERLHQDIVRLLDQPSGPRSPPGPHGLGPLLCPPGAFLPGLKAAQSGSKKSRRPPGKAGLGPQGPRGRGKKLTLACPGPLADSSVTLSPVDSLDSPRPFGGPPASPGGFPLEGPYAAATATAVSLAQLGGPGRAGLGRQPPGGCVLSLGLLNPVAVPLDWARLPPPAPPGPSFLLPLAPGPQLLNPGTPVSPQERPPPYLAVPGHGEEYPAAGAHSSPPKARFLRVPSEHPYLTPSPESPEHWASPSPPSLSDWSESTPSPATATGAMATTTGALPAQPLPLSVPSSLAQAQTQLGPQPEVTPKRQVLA
Follistatin-related protein 3 (Homo sapiens), sequence (O95633 whole entry, looked up): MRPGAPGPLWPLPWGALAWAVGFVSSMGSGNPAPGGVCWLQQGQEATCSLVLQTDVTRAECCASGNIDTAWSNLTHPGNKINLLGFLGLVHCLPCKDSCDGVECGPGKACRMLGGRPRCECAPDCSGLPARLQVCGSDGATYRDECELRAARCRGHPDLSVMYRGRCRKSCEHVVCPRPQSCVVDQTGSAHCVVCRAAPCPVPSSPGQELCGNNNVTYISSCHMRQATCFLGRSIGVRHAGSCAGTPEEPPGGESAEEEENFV
Dickkopf-related protein 1 (Homo sapiens), sequence (O94907 whole entry, looked up): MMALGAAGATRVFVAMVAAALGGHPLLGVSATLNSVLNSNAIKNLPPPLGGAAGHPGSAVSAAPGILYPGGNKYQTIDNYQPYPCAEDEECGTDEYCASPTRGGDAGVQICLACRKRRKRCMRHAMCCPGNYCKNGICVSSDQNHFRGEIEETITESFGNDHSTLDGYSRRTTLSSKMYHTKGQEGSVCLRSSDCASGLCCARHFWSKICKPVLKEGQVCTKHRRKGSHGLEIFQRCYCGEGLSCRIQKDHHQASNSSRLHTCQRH
Epidermal growth factor receptor (Homo sapiens), sequence (P00533 whole entry, looked up): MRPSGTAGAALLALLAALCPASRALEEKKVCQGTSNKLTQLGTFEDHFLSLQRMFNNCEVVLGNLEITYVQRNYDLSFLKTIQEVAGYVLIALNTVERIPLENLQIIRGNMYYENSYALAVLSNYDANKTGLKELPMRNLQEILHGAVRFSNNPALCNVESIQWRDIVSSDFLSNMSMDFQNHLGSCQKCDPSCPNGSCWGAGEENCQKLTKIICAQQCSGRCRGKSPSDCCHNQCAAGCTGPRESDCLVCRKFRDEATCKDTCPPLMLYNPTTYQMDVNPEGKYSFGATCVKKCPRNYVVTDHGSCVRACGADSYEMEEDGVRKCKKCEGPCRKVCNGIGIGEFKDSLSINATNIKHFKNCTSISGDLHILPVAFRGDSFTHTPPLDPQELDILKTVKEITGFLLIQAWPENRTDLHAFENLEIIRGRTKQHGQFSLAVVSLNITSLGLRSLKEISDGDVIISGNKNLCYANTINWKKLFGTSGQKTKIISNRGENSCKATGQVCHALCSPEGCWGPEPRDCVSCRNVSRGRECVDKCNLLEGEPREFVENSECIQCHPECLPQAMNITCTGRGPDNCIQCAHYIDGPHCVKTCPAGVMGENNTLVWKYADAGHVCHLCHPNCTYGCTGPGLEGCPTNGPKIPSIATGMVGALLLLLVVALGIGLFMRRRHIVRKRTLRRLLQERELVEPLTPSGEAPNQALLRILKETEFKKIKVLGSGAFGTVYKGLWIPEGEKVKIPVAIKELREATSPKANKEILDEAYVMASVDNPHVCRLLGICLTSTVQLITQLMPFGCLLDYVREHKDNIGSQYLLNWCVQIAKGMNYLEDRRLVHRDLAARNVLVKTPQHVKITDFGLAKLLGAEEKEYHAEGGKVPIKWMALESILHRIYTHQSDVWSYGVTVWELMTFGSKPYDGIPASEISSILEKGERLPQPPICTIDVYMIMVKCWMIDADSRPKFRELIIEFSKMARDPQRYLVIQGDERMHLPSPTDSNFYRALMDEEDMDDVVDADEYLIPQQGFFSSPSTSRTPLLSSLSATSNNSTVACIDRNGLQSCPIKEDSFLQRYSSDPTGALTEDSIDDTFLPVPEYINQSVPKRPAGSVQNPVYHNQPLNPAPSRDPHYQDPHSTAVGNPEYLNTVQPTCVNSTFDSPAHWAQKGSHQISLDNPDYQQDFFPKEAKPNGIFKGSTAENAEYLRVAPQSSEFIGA

SMILES | composite z-score [1] | z-score [2] | z-score [3] | z-score [4] | composite z-score [5] | z-score [6] | composite z-score [7] | composite z-score [8] | composite z-score [9] | composite z-score [10] | composite z-score [11] | composite z-score [12] | composite z-score [13] | z-score [14] | composite z-score [15] | composite z-score [16] | composite z-score [17] | composite z-score [18] | composite z-score [19] | composite z-score [20]
C#CCCCON=C1C[C@@H](O)[C@@H](O)[C@@H]2[C@@H]3C(=O)N(CC)C(=O)[C@@H]3CC[C@@H]12 | 0.677 | -0.0246 (inactive) | 0.267 (inactive) | 1.25 (inactive) | 0.187 | 0.439 (inactive) | -0.0478 | 0.167 | 0.426 | -0.0972 | 0.254 | -0.129 | -0.697 | 0.401 (inactive) | 1.18 | 0.545 | 0.631 | 0.496 | 0.628 | -0.236
CO[C@@H]1COC(=O)[C@H](CCSC)NC(=O)CC=C[C@@H](C)COC(=O)[C@H](C)NC(=O)CC=C[C@H]1C | 1.39 | 0.153 (inactive) | -0.266 (inactive) | 0.291 (inactive) | -0.0068 | 1.01 (inactive) | -0.247 | 0.783 | 0.989 | -0.201 | 0.931 | -0.34 | -0.833 | 0.0885 (inactive) | 0.816 | 0.856 | 0.953 | 1.1 | 1.19 | -0.0263
COc1cccc([C@H]2Oc3ccc(OC)cc3C(=NO[C@@H]3O[C@H](COC(C)=O)[C@@H](OC(C)=O)[C@H](OC(C)=O)[C@H]3OC(C)=O)[C@@H]2O)c1 | 0.102 | -1.07 (inactive) | 1.14 (inactive) | -0.239 (inactive) | -0.0867 | 0.373 (inactive) | -0.119 | 0.35 | 0.615 | 0.0009 | -0.531 | 0.0366 | -0.0882 | 0.598 (inactive) | 0.261 | -0.157 | 0.344 | 0.0855 | 0.0647 | -0.43
CO[C@H]1COC(=O)CC=C[C@@H](C)[C@H](NS(=O)(=O)c2ccc(C)cc2)COC(=O)CCC[C@@H]1C | 1.1 | -0.419 (inactive) | 0.14 (inactive) | -0.726 (inactive) | -0.401 | -0.0537 (inactive) | -0.122 | 0.676 | 0.77 | -0.067 | 0.684 | -0.233 | -0.689 | -0.679 (inactive) | 0.366 | 0.22 | 0.484 | 1.04 | 1.53 | 0.9
COC(=O)[C@H](C)NC(=O)CCC1CC(OC(=O)NCCc2ccc(F)cc2)CC2(CCCC(COC(=O)NCc3cccc(C(F)(F)F)c3)O2)O1 (stereo not given in full) | 0.292 | -0.207 (inactive) | 1.18 (inactive) | 0.52 (inactive) | 1.79 | 0.723 (inactive) | -0.0668 | 1.01 | 0.581 | -0.0647 | 0.185 | -0.528 | -0.623 | 0.249 (inactive) | 0.951 | 0.359 | 0.873 | 1.31 | 1.41 | 0.0622
